Experimental data as given in PubChem BioAssay.
Several values for one entry are separate records, joined by “and”; a condition that tells them apart may be missing. Equal values may be shown once. Activity calls are given as the source filed them.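 The calls were made as follows, unless noted: active = normalized viability below 100% at a tested concentration; inactive = the rest.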

Legend:
[1] = Wnt pathway potentiators raising nuclear beta-catenin – imaging, WNT3A-conditioned medium, mouse C2C12, NPC library, primary screen (AID 1117326; in the data active = nuclear beta-catenin stimulation mostly above about 4.2%, no sharp cut-off; inactive = mostly below about 10%); details: stronger effect = higher value
[2] = stimulators of insulin release from INS-1E, primary screen, cell-based, 5 mM glucose, NPC library (AID 1117329;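 active = compound raises insulin release from rat beta cells at 5 mM glucose, no numeric limit stated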); details: rat INS-1E insulin secretion, at 10 µM, stronger effect = higher value
[3] = growth inhibition of GSK3B-pretreated HCT116 cells – cell-based, CellTiter-Glo, 0.2 to 20 µM (AID 1117336;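 active = compounds lowering colon cancer cell viability after pretreatment blocking the GSK3B kinase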); details: HCT116 viability after GSK3B inhibitor, at 20 µM, stronger effect = higher value
[4] = inhibition of endothelial tube formation, primary screen, imaging, VEGF stimulated, CD31 staining, tube area, NPC library (AID 1117340;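 active = compound that reduces growth-factor-driven endothelial tube area in a mixed cell culture, no cutoff stated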); details: VEGF-stimulated ADSC/ECFC co-culture, at 10 µM, stronger effect = higher value
[5] = GLP1 release stimulators, primary, NCI-H716, NPC library (AID 1117341;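 active = compound raises GLP1 secretion from the human gut endocrine cells, with no numeric limit stated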); details: NCI-H716 cells, at 10 µM, stronger effect = higher value
[6] = HCT116 colon cancer cell growth inhibition, primary screen, CellTiter-Glo luminescence, NPC library (AID 1117342;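 active = compounds that lower survival of HCT116 colon cancer cells in the luminescence readout, no numeric limit stated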); details: at 20 µM (top of the series)
[7] = reduced SW480 viability measured with CellTiter-Glo, NPC library, primary (AID 1117343;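 active = compounds that lower viability of the colon cancer cells in the luminescence readout, with no numeric limit stated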); details: CellTiter-Glo luminescence; at 20 µM (top of the series) unless noted
[8] = NPC library primary testing for decreased DLD-1 cell viability via CellTiter-Glo (AID 1117346;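 active = compounds that lower survival of DLD-1 colon cancer cells in the luminescence readout, no cutoff given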); details: DLD-1 viability, CellTiter-Glo luminescence; at 20 µM (top of the series)
[9] = EMT-state selective cytotoxicity in co-culture – imaging, PC-3E GFP, TEM4-18 mCherry, primary screen (AID 1345086;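 active = compounds killing one labelled cell type while sparing the other, by normalised counts and ratio limits, not self-fluorescent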;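 as to all read-outs here: cells exposed to compound for 72 h before imaging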;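 as to red/green cell ratio (normalised): normalised mesenchymal count divided by normalised epithelial count so high means epithelial killing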); details: PC-3E GFP / TEM4-18 mCherry co-culture, imaging cell counts, at 1 µM; for red/green cell ratio (normalised): actives lie on both sides, counts scaled to control wells, 1 = unselective
[10] = viability loss with induced miR-34 in A549 – imaging, A549 dox-inducible miR-34, nuclei and caspase counts, primary screen (AID 1347080;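 active = compounds whose cell count with miR-34 switched on is under 0.7 times the count with it off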); details: A549 miR-34 inducible, Hoechst nuclei count, 48 h
[11] = MELAS cybrid and Rieske KO viability enhancers – cell-based, MELAS cybrids, Rieske KO mouse fibroblasts, CellTiter-Glo, primary screen (AID 1508586;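 active = mean z-score across replicates of 1.96 or higher in either the MELAS or the Rieske mutant cell line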;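 also: z relative to plate mean and SD of compound and empty wells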); details: low glucose
[12] = drug combination growth inhibition, ovarian cancer – cell-based, oncology-focused library, rucaparib conditional, profiling panel (AID 1508598); details: patient-derived ovarian cancer cells, CellTiter-Glo viability, 144 h, stronger effect = lower value
[13] = target: NAD(+) hydrolase SARM1 (Homo sapiens) (UniProt Q6SZW1); test: blocking NAD cleavage by SARM1 SAM-TIR – cell lysate, NAD-Glo luminescence (AID 1508614;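 active = compound whose remaining NAD level is above about 45 nM, limit read from the data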;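 also: higher remaining NAD means stronger inhibition of SARM1 NADase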); details: SAM-TIR HEK293T lysate NADase, at 1 µM, stronger effect = higher value
Chain of NAD(+) hydrolase SARM1 (Homo sapiens) (Q6SZW1 whole entry, looked up): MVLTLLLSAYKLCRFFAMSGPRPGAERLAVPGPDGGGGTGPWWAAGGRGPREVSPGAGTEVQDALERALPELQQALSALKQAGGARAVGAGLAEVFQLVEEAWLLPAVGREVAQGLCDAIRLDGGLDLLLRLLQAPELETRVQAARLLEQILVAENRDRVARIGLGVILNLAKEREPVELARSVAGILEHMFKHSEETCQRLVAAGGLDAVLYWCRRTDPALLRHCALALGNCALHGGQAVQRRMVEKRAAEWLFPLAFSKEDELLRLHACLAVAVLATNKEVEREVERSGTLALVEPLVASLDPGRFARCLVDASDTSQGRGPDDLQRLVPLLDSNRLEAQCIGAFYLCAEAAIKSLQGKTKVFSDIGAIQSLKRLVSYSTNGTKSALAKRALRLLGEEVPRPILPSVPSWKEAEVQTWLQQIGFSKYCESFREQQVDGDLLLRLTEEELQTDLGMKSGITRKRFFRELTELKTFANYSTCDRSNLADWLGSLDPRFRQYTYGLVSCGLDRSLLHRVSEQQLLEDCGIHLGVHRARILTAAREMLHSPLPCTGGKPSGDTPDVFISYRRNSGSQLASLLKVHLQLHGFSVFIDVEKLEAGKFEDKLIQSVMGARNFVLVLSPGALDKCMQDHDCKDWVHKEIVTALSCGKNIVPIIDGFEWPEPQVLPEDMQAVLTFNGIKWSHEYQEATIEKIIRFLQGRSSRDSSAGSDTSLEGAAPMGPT

[14] = P. berghei load reduction in hepatocytes – cell-based, HepG2, luciferase luminescence, HepG2 viability, primary screen (AID 624349; in the data active = parasite load remaining mostly below about 12%, no sharp cut-off; inactive = mostly above about 10%;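 also: 100% = mean of DMSO negative control wells on the same plate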); details: P. berghei liver stage in HepG2, luciferase luminescence, concentration not given here; parasite load remaining: stronger effect = lower value; viability: measured here: HepG2 viability without parasites
[15] = measured here: epithelial PC-3E GFP cell survival
[16] = measured here: mesenchymal TEM4-18 mCherry cell survival
[17] = stronger effect = lower value, cell number ratio, induced over uninduced
[18] = measured here: relative caspase fold change +Dox/-Dox
[19] = measured here: total cells with miR-34 induction, stronger effect = lower value
[20] = measured here: total cells without miR-34 induction
[21] = MELAS cybrid survival, CellTiter-Glo 48 h, stronger effect = higher value
[22] = Rieske KO mouse fibroblast survival, CellTiter-Glo 72 h

Cc1nc(Nc2ncc(C(=O)Nc3c(C)cccc3Cl)s2)cc(N2CCN(CCO)CC2)n1
0.654 and 0.731: fold change [10, 18]
0.58: normalised cell number [9, 16]
0.38: normalised cell number [9, 15]
active: nuclear beta-catenin stimulation ([1]; at 10 µM) 69.4% | tube area decrease [4] 62.2% | inhibition of viability [6] 69.7% | viability decrease (inhibition) [7] 87.2% | viability decrease (inhibition) [8] 100% | z-score [11, 21] 4.95 | viability ([12]; at 0.000305 µM, OCI-P5x cells, without rucaparib) 98.9% | viability ([12]; at 0.00122 µM, OCI-C5x cells, with rucaparib 10 µM, 100% = cells with rucaparib alone) 99.9% | viability ([12]; at 0.00122 µM, OCI-P5x cells, with rucaparib 20 µM, 100% = cells with rucaparib alone) 54.8% | viability ([12]; at 0.00122 µM, OCI-P5x cells, without rucaparib) 97.2% | viability ([12]; at 0.00488 µM, OCI-P5x cells, with rucaparib 20 µM, 100% = cells with rucaparib alone) 52.6% | viability ([12]; at 0.00488 µM, OCI-P5x cells, without rucaparib) 81.3% | viability ([12]; at 0.0195 µM, OCI-C5x cells, with rucaparib 10 µM, 100% = cells with rucaparib alone) 77.4% | viability ([12]; at 0.0195 µM, OCI-C5x cells, without rucaparib) 87.9% | viability ([12]; at 0.0195 µM, OCI-P5x cells, with rucaparib 20 µM, 100% = cells with rucaparib alone) 27.3% | viability ([12]; at 0.0195 µM, OCI-P5x cells, without rucaparib) 53.6% | viability ([12]; at 0.0781 µM, OCI-C5x cells, with rucaparib 10 µM, 100% = cells with rucaparib alone) 68.4% | viability ([12]; at 0.0781 µM, OCI-C5x cells, without rucaparib) 72.4% | viability ([12]; at 0.0781 µM, OCI-P5x cells, with rucaparib 20 µM, 100% = cells with rucaparib alone) 17% | viability ([12]; at 0.0781 µM, OCI-P5x cells, without rucaparib) 31.8% | viability ([12]; at 0.313 µM, OCI-C5x cells, with rucaparib 10 µM, 100% = cells with rucaparib alone) 69.2% | viability ([12]; at 0.313 µM, OCI-C5x cells, without rucaparib) 71.6% | viability ([12]; at 0.313 µM, OCI-P5x cells, with rucaparib 20 µM, 100% = cells with rucaparib alone) 17% | viability ([12]; at 0.313 µM, OCI-P5x cells, without rucaparib) 28.4% | viability ([12]; at 1.25 µM, OCI-C5x cells, with rucaparib 10 µM, 100% = cells with rucaparib alone) 66.7% | viability ([12]; at 1.25 µM, OCI-C5x cells, without rucaparib) 71.4% | viability ([12]; at 1.25 µM, OCI-P5x cells, with rucaparib 20 µM, 100% = cells with rucaparib alone) 16.6% | viability ([12]; at 1.25 µM, OCI-P5x cells, without rucaparib) 24.3% | viability ([12]; at 5 µM, OCI-C5x cells, with rucaparib 10 µM, 100% = cells with rucaparib alone) 44.6% | viability ([12]; at 5 µM, OCI-C5x cells, without rucaparib) 51.1% | viability ([12]; at 5 µM, OCI-P5x cells, with rucaparib 20 µM, 100% = cells with rucaparib alone) 2.14% | viability ([12]; at 5 µM, OCI-P5x cells, without rucaparib) 10.5%
470 and 582: cell count [10, 19]
65.2%: nuclear beta-catenin stimulation ([1]; stimulation, at 2 µM)
524 and 647: cell count [10, 20]
inactive: insulin secretion stimulation [2] -0.7% | viability decrease [3] -182% | GLP1 secretion stimulation [5] 2.2% | red/green cell ratio (normalised) [9] 1.54 | fold change [10, 17] 0.896 and 0.9 | viability ([12]; at 0.000305 µM, OCI-C5x cells, with rucaparib 10 µM, 100% = cells with rucaparib alone) 102% | viability ([12]; at 0.000305 µM, OCI-C5x cells, without rucaparib) 117% | viability ([12]; at 0.000305 µM, OCI-P5x cells, with rucaparib 20 µM, 100% = cells with rucaparib alone) 103% | viability ([12]; at 0.00122 µM, OCI-C5x cells, without rucaparib) 114% | viability ([12]; at 0.00488 µM, OCI-C5x cells, with rucaparib 10 µM, 100% = cells with rucaparib alone) 107% | viability ([12]; at 0.00488 µM, OCI-C5x cells, without rucaparib) 108% | remaining NAD [13] 10 nM
-1.77: z-score [11, 22]

O=C(Oc1cccc2cccnc12)c1ccccc1
12900: cell count [10, 20]
10400: cell count [10, 19]
0.498: z-score [11, 22]
inactive: parasite load remaining [14] 41.2% | nuclear beta-catenin stimulation ([1]; at 10 µM) 19.8% | insulin secretion stimulation [2] -2.2% | viability decrease [3] 23.6% | tube area decrease [4] -21.4% | GLP1 secretion stimulation [5] 0.9% | inhibition of viability [6] 27.1% | viability decrease (inhibition) [7] 22.8% [at 2 µM] | viability decrease (inhibition) [8] -5.55% | red/green cell ratio (normalised) [9] 1 | fold change [10, 17] 0.805 | z-score [11, 21] 0.276 | remaining NAD [13] 10 nM
102%: viability [14]
0.5%: nuclear beta-catenin stimulation ([1]; stimulation, at 2 µM)
1.13: normalised cell number [9, 16]
5.26: fold change [10, 18]
1.14: normalised cell number [9, 15]

CC[N+](CC)(CC(=O)Nc1c(C)cccc1C)Cc1ccccc1
1.61: normalised cell number [9, 16]
-0.906: z-score [11, 22]
146% and 98%: viability [14]
8770 and 14200: cell count [10, 20]
1.01: normalised cell number [9, 15]
0.77 and 5.58: fold change [10, 18]
6.8%: nuclear beta-catenin stimulation ([1]; stimulation, at 2 µM)
8020 and 13200: cell count [10, 19]
inactive: parasite load remaining [14] 117% and 51.1% | nuclear beta-catenin stimulation ([1]; at 10 µM) -0.3% | insulin secretion stimulation [2] -0.4% | viability decrease [3] -6.6% | tube area decrease [4] -5.6% | GLP1 secretion stimulation [5] 1.3% | inhibition of viability [6] -21.2% | viability decrease (inhibition) [7] 14.9% | viability decrease (inhibition) [8] -2.15% | red/green cell ratio (normalised) [9] 1.59 | fold change [10, 17] 0.914 and 0.932 | z-score [11, 21] -0.589 | remaining NAD [13] 10 nM
